Experimental data from PubChem BioAssay.
Values joined by “and” are separate entries in the source; they are usually repeats but may differ in a detail not shown here. Equal entries are not always repeated. For part of these data: Measured potencies and affinities stand elsewhere. The source holds several records for some structures; these can differ, active in one and inactive in another. Active and inactive are the calls of the source. Unless noted, the rule behind the calls is not given here.

How the values were obtained:
[1] = antimalarial activity against Dd2 strain (AID 2302;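 active = growth inhibition above 50% at the single 2 µM test dose, taken to imply half-maximal potency below 2 µM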;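 note: 0% = DMSO untreated growth and 100% = chloroquine plus artemisinin killed control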); details: P. falciparum Dd2 in RBCs, LDH growth readout, 72 h; at 2 µM; stronger effect = higher value
[2] = human hepatoma cell viability loss – ATP luminescence, cytotoxicity control for P. falciparum antimalarial project, primary screen (AID 2303;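 active = inhibition above 50%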;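 note: 0% = DMSO wells and 100% = digitonin-killed cells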); details: HepG2 viability, 24-48 h, at 10 µM, stronger effect = higher value
[3] = molecular target: L-lactate dehydrogenase (Plasmodium falciparum (isolate CDC / Honduras)) (UniProt Q27743); assay: PfLDH activity inhibition – cell lysate, 3D7 strain, counter-screen for P. falciparum growth inhibition project (AID 2304);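 note: 0% = vehicle and 100% = reference inhibitor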; details: P. falciparum 3D7 crude extract, LDH APAD/NBT absorbance; at 2 µM; stronger effect = higher value
[4] = inhibition of 3D7 malaria parasite growth – strain 3D7 (AID 2306);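 note: 0% = DMSO wells and 100% = chloroquine plus artemisinin control wells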; details: P. falciparum 3D7 erythrocytic growth, LDH absorbance, 72 h; at 2 µM; stronger effect = higher value
[5] = molecular target: Calcium-dependent protein kinase 1 (Plasmodium falciparum (isolate 3D7)) (UniProt P62344); assay: PfCDPK1 kinase inhibitors, biochemical, TCAMS library (AID 1159585; cut-off not given, nearly all actives have IC50 up to about 0.98 µM;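 note: inhibitors leave more ATP so luminescence rises with inhibition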); details: recombinant PfCDPK1, Kinase-Glo ATP depletion luminescence
[6] = molecular target: Plasmodium falciparum protein kinase 6 (PK6, PF3D7_1337100) (UniProt Q8IDW1); assay: PfPK6 kinase inhibitors, biochemical, TCAMS library (AID 1159586); details: recombinant PfPK6, Kinase-Glo ATP depletion luminescence
[7] = molecular target: Protein kinase 7 (PK7), Plasmodium falciparum 3D7 (PF3D7_0213400) (UniProt Q7YTF7); assay: inhibition of Plasmodium PK7 catalytic activity – biochemical, TCAMS antimalarial set, Kinase-Glo luminescence (AID 1159587); details: recombinant PfPK7, Kinase-Glo ATP depletion luminescence
[8] = molecular target: Calcium-dependent protein kinase 4 (Plasmodium falciparum (isolate 3D7)) (UniProt Q8IBS5); assay: PfCDPK4 kinase inhibitors, biochemical, TCAMS library (AID 1159588; cut-off not given, nearly all actives have IC50 up to about 0.91 µM); details: recombinant PfCDPK4, Kinase-Glo ATP depletion luminescence
Calcium-dependent protein kinase 4 (Plasmodium falciparum (isolate 3D7)), sequence (Q8IBS5 whole entry, looked up): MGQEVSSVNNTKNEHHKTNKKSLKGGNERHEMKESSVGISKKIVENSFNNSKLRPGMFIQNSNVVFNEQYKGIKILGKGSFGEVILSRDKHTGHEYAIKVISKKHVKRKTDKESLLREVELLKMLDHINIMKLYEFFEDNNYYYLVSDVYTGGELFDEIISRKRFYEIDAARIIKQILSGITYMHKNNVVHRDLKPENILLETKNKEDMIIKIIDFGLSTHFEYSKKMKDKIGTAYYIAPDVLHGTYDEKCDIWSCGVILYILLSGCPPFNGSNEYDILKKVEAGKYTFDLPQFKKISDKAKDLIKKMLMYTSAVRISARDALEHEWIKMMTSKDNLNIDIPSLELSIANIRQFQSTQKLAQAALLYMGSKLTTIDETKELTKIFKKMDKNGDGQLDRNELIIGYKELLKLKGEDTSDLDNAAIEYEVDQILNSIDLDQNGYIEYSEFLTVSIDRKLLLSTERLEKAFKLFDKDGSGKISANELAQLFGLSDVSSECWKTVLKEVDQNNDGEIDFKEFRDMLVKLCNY

Plasmodium falciparum protein kinase 6 (PK6, PF3D7_1337100), sequence (Q8IDW1 1-305): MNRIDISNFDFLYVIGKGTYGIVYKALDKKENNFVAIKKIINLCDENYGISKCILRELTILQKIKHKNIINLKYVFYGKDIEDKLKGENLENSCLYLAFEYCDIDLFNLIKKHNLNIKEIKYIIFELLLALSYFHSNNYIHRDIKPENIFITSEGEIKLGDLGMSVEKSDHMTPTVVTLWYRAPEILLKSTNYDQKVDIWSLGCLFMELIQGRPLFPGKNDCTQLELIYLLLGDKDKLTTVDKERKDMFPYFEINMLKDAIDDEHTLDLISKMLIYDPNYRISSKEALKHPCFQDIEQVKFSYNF
L-lactate dehydrogenase (Plasmodium falciparum (isolate CDC / Honduras)), sequence (Q27743 whole entry, looked up): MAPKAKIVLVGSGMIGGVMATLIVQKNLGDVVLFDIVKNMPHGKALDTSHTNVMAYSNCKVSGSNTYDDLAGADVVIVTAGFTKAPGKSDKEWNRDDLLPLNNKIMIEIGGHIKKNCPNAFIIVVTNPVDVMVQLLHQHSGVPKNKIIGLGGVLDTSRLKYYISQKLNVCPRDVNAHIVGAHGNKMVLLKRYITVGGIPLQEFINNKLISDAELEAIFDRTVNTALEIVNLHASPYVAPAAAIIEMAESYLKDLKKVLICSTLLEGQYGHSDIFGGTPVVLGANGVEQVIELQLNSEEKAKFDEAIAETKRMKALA
Protein kinase 7 (PK7), Plasmodium falciparum 3D7 (PF3D7_0213400), sequence (Q7YTF7 1-343): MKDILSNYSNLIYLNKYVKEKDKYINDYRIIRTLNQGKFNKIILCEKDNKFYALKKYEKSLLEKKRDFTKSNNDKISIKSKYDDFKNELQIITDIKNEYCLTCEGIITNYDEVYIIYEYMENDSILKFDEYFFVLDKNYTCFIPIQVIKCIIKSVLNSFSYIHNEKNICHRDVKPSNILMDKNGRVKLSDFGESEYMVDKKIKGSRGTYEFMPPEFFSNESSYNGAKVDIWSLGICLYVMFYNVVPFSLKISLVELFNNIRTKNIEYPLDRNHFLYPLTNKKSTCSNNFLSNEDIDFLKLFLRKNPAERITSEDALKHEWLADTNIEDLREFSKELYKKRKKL
Calcium-dependent protein kinase 1 (Plasmodium falciparum (isolate 3D7)), sequence (P62344 whole entry, looked up): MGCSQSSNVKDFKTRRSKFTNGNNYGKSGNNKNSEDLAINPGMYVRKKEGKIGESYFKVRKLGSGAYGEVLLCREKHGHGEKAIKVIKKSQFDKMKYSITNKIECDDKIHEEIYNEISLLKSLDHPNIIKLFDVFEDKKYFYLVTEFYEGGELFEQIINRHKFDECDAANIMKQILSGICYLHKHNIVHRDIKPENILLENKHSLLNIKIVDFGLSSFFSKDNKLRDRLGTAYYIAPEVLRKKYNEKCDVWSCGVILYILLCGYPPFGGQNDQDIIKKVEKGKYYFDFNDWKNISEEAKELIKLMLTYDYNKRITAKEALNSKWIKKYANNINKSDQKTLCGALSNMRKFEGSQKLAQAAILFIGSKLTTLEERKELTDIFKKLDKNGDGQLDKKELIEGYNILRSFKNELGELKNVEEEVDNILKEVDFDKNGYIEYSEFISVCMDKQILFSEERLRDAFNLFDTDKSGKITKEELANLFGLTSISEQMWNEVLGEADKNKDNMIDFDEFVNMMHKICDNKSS

| SMILES | growth inhibition [1] | inhibition [2] | inhibition [3] | growth inhibition [4] | outcome [5] | outcome [6] | outcome [7] | outcome [8] |
| --- | --- | --- | --- | --- | --- | --- | --- | --- |
| O=C(NC1CCN(CC2(c3ccc(Cl)cc3)CCC2)CC1)c1cscn1 | 95% (active) | -2% (inactive) | -1% (inactive) | 98% (active) | inactive | inactive | inactive | inactive |
| COCCNCc1ccc(-c2ccc(CN(C(=O)Nc3ccccc3)C3CCN(Cc4ccccc4)CC3)cc2)cc1 | 39% (inactive) | 16% (inactive) | -5% (inactive) | 98% (active) | inactive | inactive | inactive | inactive |
| O=C(/C=C/c1cccc(F)c1)NC1CCC(CN2CCC(c3c[nH]c4ccccc34)CC2)CC1 (configuration not stated) | 31% (inactive) and 28% (inactive) | 39% (inactive) and 35% (inactive) | -1% (inactive) and 0% (inactive) | 98% (active) and 99% (active) | inactive | inactive | inactive | inactive |
| CN1CC=C(c2c[nH]c3ccc(Oc4ccccc4)cc23)CC1 | 98% (active) | 40% (inactive) | -7% (inactive) | 98% (active) | inactive | inactive | inactive | inactive |
| O=C(C=Cc1ccccc1Br)NC1CCC(CN2CCC(c3c[nH]c4ccccc34)CC2)CC1 (configuration not stated) | 32% (inactive) and 57% (active) | 36% (inactive) and 43% (inactive) | 4% (inactive) | 101% (active) and 102% (active) | inactive | inactive | inactive | inactive |
| CC(C)CNCc1ccc(-c2cccc(CN(C(=O)NC3CCCCC3)C3CCN(Cc4ccccc4)CC3)c2)cc1 | 88% (active) | 20% (inactive) | 2% (inactive) | 98% (active) | inactive | inactive | inactive | inactive |
| O=C(/C=C/c1cc(C(F)(F)F)ccc1F)N1CCC(CN2CCC(c3c[nH]c4ccccc34)CC2)CC1 | 14% (inactive) | 22% (inactive) | -1% (inactive) | 96% (active) | inactive | inactive | inactive | inactive |
| CN(C)CCc1c[nH]c2ccc(C(=O)Nc3ccc(-c4ccncc4)cc3)cc12 | 46% (inactive) | 23% (inactive) | -7% (inactive) | 99% (active) | inactive | inactive | inactive | inactive |
| CC[C@H]1CN2CC[C@@H]1C[C@H]2[C@H](O)c1cc(N2CCC(C)CC2)nc2ccc(OC)cc12 | 98% (active) | 16% (inactive) | 1% (inactive) | 99% (active) | inactive | inactive | inactive | inactive |
| CCOC(=O)c1c(C)n(C2CCCCC2)c2cc(Br)c(O)cc12 | 71% (active) | 1% (inactive) | -3% (inactive) | 98% (active) | inactive | inactive | inactive | inactive |
| N#Cc1ccc(N(CC(=O)NCCc2ccc(F)cc2)CC2CC2)c2ccccc12 | 23% (inactive) | 28% (inactive) | -2% (inactive) | 91% (active) | inactive | inactive | inactive | inactive |
| CCCc1c(C(=O)NC2CCC(CN3CCC(c4c[nH]c5ccccc45)CC3)CC2)cnn1-c1ccccc1 (configuration not stated) | 7% (inactive) | 33% (inactive) | -1% (inactive) | 92% (active) | inactive | inactive | inactive | inactive |
| CC(Cc1ccc(NC(=O)[C@@H](C)NCCc2cccc(Cl)c2)cc1)NCCc1cccc(Cl)c1 (some centres not stated) | 54% (active) | 99% (active) | -1% (inactive) | 99% (active) | inactive | inactive | inactive | inactive |
| Cc1[nH]c2cc(Cl)ccc2c1C1=CCN(CCN2CCOc3c(Br)cccc3C2=O)CC1 | 58% (active) | 1% (inactive) | 4% (inactive) | 90% (active) | inactive | inactive | inactive | inactive |
| O=C(/C=C/c1ccc(Cl)c(Cl)c1)N1CCC(CN2CCC(c3c(-c4ccc(F)cc4)[nH]c4ccccc34)CC2)CC1 | 98% (active) | 19% (inactive) | -3% (inactive) | 101% (active) | inactive | inactive | inactive | inactive |
| COc1cccc(CCNC(C)Cc2ccc(OCCCCOc3ccccc3)cc2)c1 (configuration not stated) | 90% (active) | 100% (active) | 5% (inactive) | 97% (active) | inactive | inactive | inactive | inactive |
| Brc1cnc(NC2=NCCN2)c(Br)c1 | -1% (inactive) | -6% (inactive) | -3% (inactive) | 99% (active) | inactive | inactive | inactive | inactive |
| O=C(NC1CCN(CC2(c3ccc(Cl)cc3)CCC2)CC1)c1ccn[nH]1 | 43% (inactive) | -7% (inactive) | -3% (inactive) | 96% (active) | inactive | inactive | inactive | inactive |
| CN(c1ccc(NC(=O)CCOc2ccccc2)cc1)C1CCN(Cc2cccc(O)c2)CC1 | -1% (inactive) | 18% (inactive) | 3% (inactive) | 89% (active) | inactive | inactive | inactive | inactive |
| Cc1cc(C(=O)NC2CCN(CC3(c4ccc(Cl)cc4)CCC3)CC2)on1 | 95% (active) | 5% (inactive) | -3% (inactive) | 98% (active) | inactive | inactive | inactive | inactive |
| COc1cccc(CC(C)NCC(O)c2cccc(Cl)c2)c1 (configuration not stated) | 76% (active) | 7% (inactive) | -1% (inactive) | 85% (active) | inactive | inactive | inactive | inactive |
| CC[C@H]1CN2CC[C@H]1C[C@@H]2[C@@H](O)c1ccnc2ccccc12 | 20% (inactive) | 10% (inactive) | -4% (inactive) | 98% (active) | inactive | inactive | inactive | inactive |
| CC[C@H]1CN2CC[C@@H]1C[C@H]2[C@H](O)c1cc(N2CCC(c3ccccc3)CC2)nc2ccc(OC)cc12 | 98% (active) | 45% (inactive) | -5% (inactive) | 99% (active) | inactive | inactive | inactive | inactive |
| CCCCCC(C)C(C)c1cc(O)c2c(c1)OC(C)(C)c1cnccc1-2 (configuration not stated) | 74% (active) | 7% (inactive) | -3% (inactive) | 94% (active) | inactive | inactive | inactive | inactive |
